# Compound activity from PubChem BioAssay.
# ELG1 DNA repair: blocks ELG1-dependent DNA repair in HEK293T cells; HEK293T ELG1-luciferase reporter, luminescence, 16 h; DNA damage induced by 5-fluorouridine; Potency, µM (series often up to 46.1 µM), inactives show at the top dose activity change, negative = inhibition, most hits filed as inhibitors; actives 2.3% (n = 330,000); AID 504467; note: potency is the fitted concentration of half-maximal effect; nearly all actives have a fitted effect of over 55% in size
#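 Cells (2,000 per well) received 5-fluorouridine plus test compound or DMSO and were incubated 16 hr at 37 °C, 5% CO2. Luciferase activity was read by luminescence 30 min after ONE-Glo addition; signal suppression marked inhibition of damage-induced ELG1 function.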
# TDP1 cell noCPT: qHTS for Inhibitors of human tyrosyl-DNA phosphodiesterase 1 (TDP1): qHTS in cells in absence of CPT; DT40 Tdp1-/- hTDP1 cells, no CPT, ATP luminescence, 48 h; Potency, µM (highest dose often 46.2 µM), for inactives: at the highest dose activity change, negative = growth inhibition, usual class: inhibitors; actives 15% (n = 420,000); AID 686978, 2013; note: potency is the fitted concentration of half-maximal effect; nearly all actives have a fitted effect of over 55% in size
#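 Luminescent ATP content (CellTiter-Glo) served as the growth readout. Knockout chicken DT40 cells expressing human TDP1 were exposed to compounds without camptothecin for a minimum 48 hr at 37 °C.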
# HT1080-NT tox: kills 2HG-producing HT-1080-NT fibrosarcoma cells | HT-1080-NT fibrosarcoma viability, CellTiter-Glo ATP luminescence, 48 h | Potency, µM (top dose mostly 46.1 µM), inactives show at the highest dose activity, negative = less viability, hits mostly cytotoxic | actives 1.6% (n = 360,000) | AID 686970;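 note: NT is the 2HG producing partner of a matched IDH1 knockdown line; potency is the fitted concentration of half-maximal effect; 0% = DMSO-treated cells and -100% = media-only wells without cells; nearly all actives have a fitted effect of over 55% in size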
#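 A 48-hour cytotoxicity screen used HT-1080-NT cells plated 2 hours before compound delivery. ATP-based CellTiter-Glo luminescence measured viability, normalized to DMSO and no-cell controls.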
# HT1080 IDH1KD tx: kills HT-1080 cells with IDH1 knockdown; Potency, µM (doses to about 46.1 µM), inactives show top-dose activity, negative = toxicity, usual class: cytotoxic; HT-1080 IDH1 knockdown viability, ATP luminescence, 48 h; actives 2% (n = 360,000);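 note: potency is the fitted concentration of half-maximal effect; 0% = DMSO wells and -100% = cell-free medium wells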
#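 HT-1080-IDH1KD cells (IDH1 knocked down), 750/well in RPMI with 5% FBS, treated with compound 48 h at 37 degrees C. Viability by CellTiter-Glo luminescence, normalised to DMSO and no-cell wells; concentration-response curves classed.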
# DT40 TDP1 CPT: growth inhibition of DT40 Tdp1-/-;hTDP1 cells with camptothecin (screen for TDP1 inhibitors). Potency, µM (series often up to 46.2 µM), for inactives: top-dose activity change, negative = growth inhibition, hits mostly inhibitors. chicken DT40 Tdp1-/-;hTDP1 cells + 20 nM CPT, ATP luminescence, 48 h. actives 12% (n = 420,000); note: potency is the fitted concentration of half-maximal effect; nearly all actives have a fitted effect of over 55% in size
#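 Chicken DT40 Tdp1-/- cells stably complemented with human TDP1 were seeded at 400 cells/well in medium containing 20 nM camptothecin, exposed to pin-transferred compounds, and grown at 37 °C for at least 48 hr. Viability was read as ATP luminescence.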
# IL-1B inflam inh: inhibitors of inflammasome signaling (IL-1 beta secretion). activity change, % at 57.5 µM. THP-1 LPS/ATP IL-1B secretion, AlphaLISA, 16 h; active compounds read low. actives 4.7% (n = 360,000). AID 743279; in the data active = activity change below about -50%; inconclusive = mostly about -30% to -49%
#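 THP-1 cells pretreated 1 hr with compounds (up to 57.5 uM final), then stimulated with LPS (250 ng/mL final) plus ATP (1.25 mM final); secreted IL-1B measured by AlphaLISA after 16 hr, decreased signal indicating inhibition.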
# The depositor's hits bear a star; ? = inconclusive; nt = no result shown. An excerpt weighted towards active compounds, which were near 19% of everything screened. Unless noted, calls come from the whole dose curve; as a rule, active = well fitted curve in the direction sought with a large enough effect; inconclusive = small, poorly fitted or top-dose-only effect, or another doubt; inactive = no such curve, though single readings can be large; an effect the other way counts as inactive or inconclusive. Unless noted, % is set by controls: 0 for no effect and ±100 for the full control effect.
SMILES,ELG1 DNA repair,TDP1 cell noCPT,HT1080-NT tox,HT1080 IDH1KD tx,DT40 TDP1 CPT,IL-1B inflam inh
Cc1cccn2c(=O)c3cc(S(=O)(=O)c4ccc(F)cc4)c(=N)n(Cc4ccco4)c3nc12,?,?,?,23µM*,?,-80*
O=C1NC(=O)C2(COC(c3cccc([N+](=O)[O-])c3)OC2)S1 (stereo not given),-20%,1%,1%,3%,-1%,0
Cc1ccccc1S(=O)(=O)Cc1ccc(C(=O)NCc2ccccc2)o1,-13%,5%,11%,9%,-13%,6
CN(C)S(=O)(=O)c1ccc(C(=O)NCCSc2c(-c3ccc(Cl)cc3)[nH]c3ccccc23)cc1,nt,5.2µM*,nt,nt,4.1µM*,nt
COC(=O)c1ccc(/C=C/C(=O)c2ccc(OC)c(OC)c2)cc1,?,?,?,?,?,-59*
Cc1ccc(N2C(=O)C3C4C=CC(CNC(=S)N5CCN(c6cccc(C)c6)C(C)C5)(O4)C3C2=O)cc1 (stereo not given),3%,4.6µM*,30%,-3%,9.2µM*,27
CCSc1nnc(CNC(=O)c2ccccc2F)n1-c1ccccc1OC,13%,1%,13%,2%,13%,5
CCOc1ccc(Oc2ccccc2NC(=O)CCc2nc3ccccc3c(=O)[nH]2)cc1,nt,21µM*,-4%,-19%,23µM*,82
CC(=O)NC(Cc1ccccc1F)C(=O)NC1CCN(C(=O)NCc2ccccc2)CC1 (stereo not given),-3%,5%,1%,3%,-11%,25
COc1ccc(-n2ncc(C(=O)Nc3ccc4c(c3)OCCO4)c2C2CCN(C(=O)OC(C)(C)C)CC2)cc1,nt,16µM*,nt,nt,21µM*,nt
Cc1cccc(OC(C)C(=O)NCc2ccc(S(N)(=O)=O)cc2)c1 (stereo not given),13%,-16%,7%,17%,0%,28
COc1ccc(NC(=O)CN(c2ccc(C)cc2)S(=O)(=O)c2cccs2)cc1,nt,-5%,nt,nt,-6%,nt
CC(C)COC(=O)NC1c2ccccc2Oc2ccccc21,-2%,-25%,-19%,-15%,-6%,9
COc1ccc(C2CCCN2C(=S)Nc2cccc(Cl)c2)cc1OC (stereo not given),?,?,0%,-3%,-15%,-87*
O=C(Nc1ccccc1)c1sc2cc(C(F)(F)F)cnc2c1-c1cccs1,-2%,12µM*,0%,15%,13µM*,14
O=C(O)c1ccccc1/C=N/NC(=S)NCc1ccccc1,-13%,-10%,?,14%,-13%,18
O=C(Nc1ccc(Br)cc1)c1cc([N+](=O)[O-])cc([N+](=O)[O-])c1,?,?,-10%,0%,4.6µM*,-101*
COc1cc(OC)c(NC(=O)Nc2nnc(N(C)C3CCCCC3)s2)cc1Cl,nt,8.2µM*,nt,nt,21µM*,nt
CC(=O)c1ccc(NC(=O)Cn2c(-n3nc(C)cc3C)nc(C)cc2=O)cc1,nt,18µM*,nt,nt,?,nt
CCCn1c(SCC(=O)Nc2c(C)cccc2CC)nnc1C(C)C,8%,-4%,9%,15%,-9%,6
COc1ccccc1C(=O)Nc1ccc(C(=O)OCc2cc(=O)n3ccsc3n2)cc1,nt,-13%,nt,nt,-11%,nt
